# In PubChem BioAssay (NCI):
# The panel holds about 83,000 compounds, 20% with a hit somewhere; the sample as a whole holds those more often.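 Note: values are percent growth. 100 is the growth of untreated cells, values between 100 and 0 indicate rising inhibition; between -100 and 0 indicates cell death.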 A number with no mark means an inactive call. Activity calls are given as the source filed them. How the source made its calls: active means growth percent below 10; inactive means the rest.
# Columns and labels:
# Experiment in all cases: NCI-60 one-dose screen, 48 h (100 = growth as untreated, 0 = no growth, -100 = all killed)
# Settings in all cases: 10 µM unless noted
# T-47D breast = tested on: T-47D breast
# BT-549 breast = tested on: BT-549 breast
# MDA-MB-435 melanoma = tested on: MDA-MB-435 melanoma
# SW-620 colon = tested on: SW-620 colon
# MCF7 breast = tested on: MCF7 breast
# HCT-116 colon = tested on: HCT-116 colon
# HCC-2998 colon = tested on: HCC-2998 colon
# KM12 colon = tested on: KM12 colon
SMILES,growth (T-47D breast),growth (BT-549 breast),growth (MDA-MB-435 melanoma),growth (SW-620 colon),growth (MCF7 breast),growth (HCT-116 colon),growth (HCC-2998 colon),growth (KM12 colon)
O=C(NO)c1ccc(-n2nc(-c3ccccc3)c3ccccc32)cc1,37.3%,67.2%,84.7%,41.2%,22.4%,7.64% (active),44.1%,71.8%
CCOc1ccc(Nc2nc(-c3ccc4c(c3)NC(=O)CO4)cs2)cc1,24.6%,47%,30.7%,82.5%,38.1%,40.7%,86%,67.9%
CN1CCN(c2ccc(NC3=C(Cl)C(=O)c4ncccc4C3=O)cc2C(F)(F)F)CC1,-19.7% (active),89.8%,-62.5% (active),-53% (active),-49.1% (active),-57.3% (active),105%,105%
COc1cc(/C(C)=C(\c2ccc(Cl)cc2)c2ccc(OCCN(C)C)cc2)ccc1F,61.2%,76.2%,39.6%,49.8%,31.7%,46.8%,25.1%,44%
CCN(CC)CC[n+]1cc2cc(OC)c(OC)cc2c2ccc3cc4c(cc3c21)OCO4,16.2%,-4.72% (active),24.6%,9.98% (active),11.5%,-83% (active),18.7%,-82.2% (active)
CC(=O)Nc1cccc(-c2ccc3c(c2)NC(=O)/C3=C\c2ccc[nH]2)c1,17.7%,43.2%,25.6%,37.9%,17.8%,37%,57.1%,14.5%
CCNc1nc2ccc(Nc3ccnc4cc(Cl)ccc34)cc2[nH]1,100%,86.8%,93.1%,57.8%,45.1%,17.3%,84.1%,67%
COc1ccc(C(=O)c2nc3ccccc3n2CC(=O)c2ccc(F)cc2)cc1,91.6%,93.2%,-16.4% (active),46%,62.9%,89.5%,65.3%,56.2%
NC(=NCCCOc1ccc(F)cc1)Nc1ccc(I)cc1,28.2%,74.8%,64.4%,67.1%,10%,58.7%,29.2%,87.8%
CCCOc1ccc(/C=N/Nc2cc(C)nc3ccc(Br)cc23)cc1,96.4%,99.3%,85.8%,6.14% (active),37.3%,26.6%,57.3%,76.2%
O=C1Nc2ccccc2/C1=C\c1c(-c2ccccc2)nc2ccccn12,38.1%,45.3%,-42% (active),21.2%,19.6%,20.6%,107%,23.3%
Cc1cc2nc3c4ccc(Br)cc4n(CCN(C)C)c3nc2cc1C,21.6%,57.5%,18.3%,0.693% (active),0.513% (active),9.24% (active),17%,23.8%
c1ccc(-c2cn3c(ccc4ccccc43)n2)cc1,66.5%,63.6%,-34.7% (active),22.8%,28.5%,35%,75.5%,23.4%
O=S(=O)(NCCCNc1nccc(-c2c(-c3cccc(O)c3)nc3occn23)n1)c1ccc(Cl)cc1,64.2%,102%,33.8%,109%,82.6%,61.9%,120%,86.2%
c1ccc(-c2c(-c3ccccc3)[n+](Cc3ccc4ccccc4c3)c(-c3cccc4ccccc34)n2Cc2ccc3ccccc3c2)cc1,-73.4% (active),-63.7% (active),-58.6% (active),-66.1% (active),-15% (active),-74.4% (active),-74.5% (active),-77.7% (active)
CCCCCN1C=C/C(=C\C(=O)N(C)c2ccc(OC(F)(F)F)cc2)c2ccccc21,88.3%,109%,105%,98.1%,88.7%,74.3%,106%,102%
N#Cc1c(-c2ccccc2)nc2c(c(-c3ccccc3)nn2-c2ccccc2)c1-c1ccc(O)cc1,35.3%,59.7%,51.5%,16.5%,14.8%,34.8%,72%,47.1%
CC1=C(C(=O)/C=C/c2ccc(N(C)C)cc2)C(c2ccccc2)NC(=S)N1 (stereo not given),101%,118%,102%,98.8%,99.2%,101%,108%,101%
CCCOc1ccc(/C=N/Nc2cc(C)nc3ccc(Cl)cc23)cc1,45.9%,102%,-40.4% (active),-75.5% (active),-20.5% (active),-74.8% (active),-39.9% (active),16.5%
Cn1cc(CC2CC(=O)N(c3ccccc3)C2=O)sc1=NC(=O)c1ccccc1 (stereo not given),91.1%,87.2%,101%,94.5%,99.2%,96.9%,100%,98.6%
OC(c1ccc(F)c(C(F)(F)F)c1)c1cnccc1NC1CCCCC1 (stereo not given),41.5%,90.5%,78.5%,58.3%,58.4%,36.4%,-51% (active),70.6%
CC1=C(C(=O)/C=C/c2c[nH]c3ccccc23)C(c2ccccc2)NC(=S)N1 (stereo not given),98.6%,107%,97.4%,91.7%,95.4%,93.3%,108%,106%
CN(C)CC(O)c1ccc(/C=C/c2ccc(Cl)cc2)cc1 (stereo not given),30.9%,78.8%,-48.2% (active),-68.7% (active),-81.6% (active),-58.3% (active),-69% (active),-91.5% (active)
CCOC(=O)Nc1ccc(-c2ccc3c(c2)NC(=O)/C3=C\c2ccc[nH]2)cc1,6.7% (active),56.4%,102%,113%,10%,107%,85.8%,63.6%
Nc1nc(Nc2ccccc2SSc2ccccc2Nc2nc(N)nc(-c3cccs3)n2)nc(-c2ccsc2)n1,56.2%,86%,98.1%,80.4%,68.1%,84.9%,111%,67.6%
COc1cc2cc(Oc3cccc(NC(=O)Nc4cc(C(F)(F)F)cc(C(F)(F)F)c4)c3)c(C)nc2cc1OC,7.52% (active),1.44% (active),-2.55% (active),15.9%,0.59% (active),3.73% (active),21.3%,5.61% (active)
N#CC1C(C#N)C(C(=O)c2ccc(Br)cc2)N2c3ccccc3C=CC12 (stereo not given),49.3%,93.2%,16%,66.4%,13%,68.5%,50.7%,22.3%
COc1ccc(-c2cnc3c(-c4cccc5ncccc45)cnn3c2)cc1,45.7%,37.1%,58%,73.8%,72.2%,11.9%,90.7%,69.3%
C=CCN1C(=O)/C(=C/C(=O)OC)S/C1=N\NC(=O)c1cc2ccc1/C=C\c1ccc(cc1)/C=C\2,62.8%,61.7%,100%,44.5%,51.5%,54%,108%,81.6%
c1ccc2c(-c3nccs3)c[nH]c2c1,96.3%,86.6%,101%,99.1%,79.8%,95.7%,107%,96.3%
